# ATXN viability = Viability Counterscreen for Primary qHTS for Inhibitors of ATXN expression; S2 cells (HEK-293 line with an ATXN2-luciferase reporter) viability, CellTiter-Fluor protease fluorescence, 24 h; Potency, µM (top dose mostly 56.7 µM), actives largely listed as cytotoxic; 400,000 tested, 0.49% active; note: potency is the fitted concentration of half-maximal effect; nearly all actives have a fitted effect of over 40% in size
# SW480 rereplic = A quantitative high throughput screen for small molecules that induce DNA re-replication in SW480 colon adenocarcinoma cells | SW480 DNA re-replication, Hoechst DNA content imaging, 48 h | Potency, µM (series often up to 46.1 µM), without a hit: at the top dose re-replication activation, actives largely listed as activators | 340,000 tested, 1.8% active; note: potency is the fitted concentration of half-maximal effect; % of control where 0% means no effect; nearly all actives have a fitted effect of over 55% in size
#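 SW480 cells exposed to compounds for 48 hr at 37 C, 5% CO2, then Hoechst-stained 40 min. Nuclear DNA content imaged by fluorescence scanning (405 nm excitation, 500-530 nm emission); re-replication scored as increased high-intensity nuclei.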
# MCF10A rereplic = A quantitative high throughput screen for small molecules that induce DNA re-replication in MCF 10a normal breast cells. Potency, µM (titrated, usually from 46.1 µM), without a hit: at the highest dose activity, positive = re-replication, most hits filed as activators. 350,000 tested, 2.9% active. MCF 10A DNA re-replication, Hoechst nuclear intensity, 48 h; note: potency is the fitted concentration of half-maximal effect; % of control where 0% means no effect; nearly all actives have a fitted effect of over 50% in size
# IL1B secr inh = qHTS for Inhibitors of Inflammasome Signaling: IL-1-beta AlphaLISA Primary Screen. 360,000 tested, 4.7% active. activity change, % at 57.5 µM. THP-1 LPS/ATP IL-1B secretion, AlphaLISA, 16 h; hits give low values. AID 743279, 2014; in the data active = activity change below about -50%; inconclusive = mostly about -30% to -49%; note: % is set by controls: 0 for no effect and ±100 for the full control effect
#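 Secreted IL-1B measured by AlphaLISA bead assay after 16 h compound exposure of THP-1 cells; compounds (final up to 57.5 uM) added 1 h before LPS (250 ng/mL) and ATP (1.25 mM) stimulation; lower signal means less secretion.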
# PINK1 modulator = A Quantitative High throughput Screen to Identify Chemical Modulators of PINK1 Expression; PINK1 immunofluorescence, high-content cytometry, 24 h; 410,000 tested, 0.2% active; AID 624263, 2012; Potency, µM (series often up to 76.6 µM), without a hit: at the highest dose activation (PINK1 increase), hits mostly activators; active = well fitted activation curve with a large enough effect; inconclusive = small, poorly fitted or top-dose-only effect; cell line not stated here; note: potency is the fitted concentration of half-maximal effect; % of control where 0% means no effect; nearly all actives have a fitted effect of over 65% in size
#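 Compound titrations (5 concentrations, 24 h) on a stable cell line; DMSO and CCCP controls. Endpoint: fixed-cell PINK1 immunofluorescence with mitochondrial, cell and nuclear markers, scanned by microplate cytometer.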
# ATXN2 expr inh = Primary qHTS for Inhibitors of ATXN expression. HEK-293 ATXN2-luciferase reporter, luminescence, 24 h. Potency, µM (doses to about 57 µM), for inactives: at the top dose activity change, negative = inhibition, actives largely listed as inhibitors. 360,000 tested, 0.72% active; note: potency is the fitted concentration of half-maximal effect; % is set by controls: 0 for no effect and ±100 for the full control effect; nearly all actives have a fitted effect of over 55% in size
#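 qHTS (up to 57 uM final) was run with 24 h compound exposure of reporter cells at 37 °C. Each well was multiplexed: SteadyGlo luminescence measured ATXN2-luciferase expression after a fluorogenic Gly-Phe-AFC viability readout (25 uM final).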
# * hit, by the source's call; i = inactive; u = inconclusive; x = not tested or not shown; [ ] = dose if it differs, or a comment. Compounds with a hit are over-represented: about 7.1% of the library has one in this group of screens. Unless noted, calls come from the whole dose curve; as a rule, active = well fitted curve in the direction sought with a large enough effect; inconclusive = small, poorly fitted or top-dose-only effect, or another doubt; inactive = no such curve, though single readings can be large; an effect the other way counts as inactive or inconclusive.
SMILES,ATXN viability,SW480 rereplic,MCF10A rereplic,IL1B secr inh,PINK1 modulator,ATXN2 expr inh
CN(C)c1cc(N/N=C\c2ccccc2)nc(N(C)C)n1,i,u,-37%[9.22 µM],-96*,12%,-14%
CC(C)c1ccc(NC(=O)Cn2cc(S(=O)(=O)Cc3cccc(Cl)c3)c3ccccc32)cc1,x,x,x,x,0%,x
Cc1ccc(C(=O)N2CCCN(c3nc4cc5c(cc4cc3C#N)OCO5)CC2)cc1,i,13µM*,8.2µM*,18,6%,-28%
Cc1cccc(N(C)C(=O)C2CCC(CNS(=O)(=O)c3cccc4nsnc34)CC2)c1 (configuration not stated),u,x,x,x,1%,-13%
CC(NC(=S)Nc1ccc(S(=O)(=O)N2CCOCC2)cc1)C1CC2CCC1C2 (configuration not stated),i,5%,u,0,40µM*,-25%
Cc1onc(-c2ccccc2)c1C(=O)OCCOc1cccc(Cl)c1,i,6.5µM*,21µM*,6,2%,-24%
Cc1nn(-c2ccccc2)c(C)c1CC(=O)NCC1Cc2cc(-c3cncnc3)ccc2O1 (configuration not stated),i,x,x,x,0%,x
COc1ccccc1/C=N/NC(=O)c1cccc2ccccc12,i,u,-3%,-11,3%,-8%
CCc1ccc(NS(=O)(=O)c2ccc3[nH]cc(C(=O)NCc4ccc(C)cc4)c(=O)c3c2)cc1,i,x,x,x,5%,u
CCCCOc1ccc(C(=O)N(Cc2ccc(C(C)C)cc2)C2CCS(=O)(=O)C2)cc1 (configuration not stated),u,x,x,x,0%,-31%
COc1cccc(CN2CCN(C(=O)c3cccc4ccccc34)CC2)c1OC,i,1%,1%,-77*,-5%[38.3 µM],-4%
Cc1ncc2c(c1CNS(=O)(=O)N(C)C)CCN(C(=O)c1c(F)cccc1F)C2,i,x,x,x,-1%,x
O=[N+]([O-])c1cccc(/C=N\N2CCN(Cc3ccccc3Cl)CC2)c1,i,-6%,u,-68*,4%,2%
CCC(=O)N1CCc2cc(S(=O)(=O)NCCC(=O)Nc3ccc(OC)c(Cl)c3)ccc21,x,x,x,x,1%,x
Cc1ccc(S(=O)(=O)N2CCOCC2)c2nsnc12,i,-5%,1%,-22,-5%,-14%
COc1cccc(/C=N/Nc2nc(Nc3ccccc3)nc(-n3nc(C)cc3C)n2)c1O,u,5.8µM*,15µM*,0,-4%,u
Cc1cccc(NC(=O)c2nc[nH]c2C(=O)N[C@@H](Cc2ccccc2)C(=O)OC(C)(C)C)c1,x,-8%,3.7µM*,-58*,2%,u
O=C(CCCN1C(=O)/C(=C/c2cccs2)SC1=S)Nc1cccc(O)c1,u,u,u,-94*,-3%,22%
CCOC(=O)c1ccc(N2C(=O)c3n[nH]c(-c4ccco4)c3C2c2ccc(C(=O)OC)cc2)cc1 (configuration not stated),u,x,x,x,1%,u
CC(=O)n1c(Cl)c(NC(=O)CCl)c2ccccc21,u,u,u,-101*,1%[38.3 µM],u
COc1cc(-c2csc(N3CCOCC3)n2)cc(OC)c1OC,i,-2%,-4%,u,2%,7%
CCN=c1scc(C)n1/N=C/c1ccc(O)c(O)c1O,u,-2%,-3%,-17,1%,-12%
N#Cc1ncc(-c2ccc3c(c2)OCCOCCOCCOCCOCCO3)nc1C#N,i,-3%,4%,22,5%,7%
CC(C)Nc1nc(Cl)nc(N(C#N)CN2C(=O)c3ccccc3C2=O)n1,u,u,16µM*,-99*,-3%,u
O=c1ccc(C(F)(F)F)cn1Cc1cc(=O)n2ccsc2n1,i,-4%,3%,2,1%,-17%
SMILES,ATXN viability,SW480 rereplic,MCF10A rereplic,IL1B secr inh,PINK1 modulator,ATXN2 expr inh
O=C1Nc2ccc(Cl)cc2/C1=C/C1CC=CCC1 (configuration not stated),u,u,u,-90*,0%,-26%
CC(C)Cc1nc2oc3c(Cl)ncnc3c2c2c1CCC2,u,4.1µM*,u,-102*,-2%[38.3 µM],u
CCOC(=O)c1ccccc1NC(=O)NCc1c(-n2cccc2)sc2c1CCCC2,i,x,x,x,3%,3%
Oc1c(Br)cc(Br)cc1/C=N/Nc1ccc(Cl)nn1,u,u,u,-15,16%,2.8µM*
Cc1cccc(/N=C/c2nc(-c3ccccc3Br)oc2O)n1,i,4.1µM*,-17%,-26,3%,x
CCOc1ccc(OCC(=O)Nc2cccc(S(=O)(=O)NC3=NCCC3)c2)cc1,i,u,u,37,8%,-16%
Cc1nnc(N/N=C/c2cc([N+](=O)[O-])c(N3CCC(C)CC3)cc2N2CCC(C)CC2)n1N,i,u,u,-68*,-2%,-27%
CCSC1(SCC)N=C(N)C2(C#N)C(c3ccc(F)cc3)C12C#N (configuration not stated),u,1%[9.22 µM],u,-109*,1%,u
O=C(Cc1ccc(Cl)cc1)NCCc1csc2nc(-c3ccccc3F)nn12,u,x,x,x,1%,-23%
C=C1CCN(c2ccc(C(=O)NCc3ccc(C)cc3)cc2[N+](=O)[O-])CC1,i,-1%,-4%,-63*,1%,10%
Cc1nc2ccc(S(=O)(=O)N(CC(=O)Nc3cccc(Cl)c3)Cc3ccccc3)cc2s1,u,x,x,x,0%,u
CC(=O)N1c2ccc(S(=O)(=O)NCC3CCC(C(=O)Nc4cccc(F)c4)CC3)cc2CC1C (configuration not stated),x,x,x,x,17%,x
CC(C)c1ccc(NC(=O)Cn2cc(S(=O)(=O)Cc3ccccc3Cl)c3ccccc32)cc1,x,x,x,x,1%,x
COc1ccc(C(=O)OCc2c(C)noc2C)cc1,i,-8%,-42%,0,0%,21%
COC(=O)c1ccc(NC(=O)CSc2ncc3c(n2)-c2cc(Cl)ccc2N(Cc2ccccc2)S3(=O)=O)cc1,i,x,x,x,0%,7%
COc1ccc(-c2sc3cc(OC)c(OC)cc3c2-c2ccc(O)cc2)cc1,u,21µM*,u,-54*,0%,u
CN(Cc1ccccc1)C(=O)CN1CCN(S(=O)(=O)c2ccc(Cl)c(Cl)c2)CC1,i,-9%,0%,-54*,0%,-8%

# Screening data: PubChem BioAssay, National Center for Advancing Translational Sciences (NCATS)
